From PubChem BioAssay (EPA / NIEHS)
Activity calls are given as the source filed them. The calls were made as follows: active = hit-call score of the fitted dose curve at least 0.9, where 1 is the maximum; inactive = score below 0.9.

What follows are compounds tested on Apolipoprotein A-V (APOA5) gene, APOA5 (gene 116519) (assay: LTEA_HepaRG_APOA5: Life Technologies and Expression Analysis (LTEA) Assay for Apolipoprotein A-V (APOA5) gene using HepaRG (AID 2283474)). Conditions: mRNA level, 48 h; actives raise or lower the signal.
Protocol: LTEA_HepaRG is a cell based, multiplexed-readout assay that uses HepaRG, a human liver cell line, with measurements taken at 48 hours after chemical dosing on a 96-well plate.LTEA_HepaRG_APOA5 is one of 102 assay component(s) measured in the LTEA HepaRG cell culture assay. It is a marker of Steatosis.Data from the assay component LTEA_HepaRG_APOA5 was analyzed into 1 endpoint. This assay endpoint, LTEA_HepaRG_APOA5, was analyzed with bidirectional fitting relative to DMSO as the negative control and baseline of activity. Using a type of inducible reporter, measures of mRNA induction for gain or loss-of-signal activity can be used to understand regulation of transcription factor activity. To generalize the intended target to other relatable targets, this assay endpoint is annotated to the apolipoprotein intended target family, where the subfamily is Steatosis.
A total of 1060 chemcials from the ToxCast library were tested in eight-point concentration-response experiments. Cell culture and cytotoxicity assays were conducted at Thermo Fisher Scientific's Custom Services facility (Madison, WI). A single lot of human HepaRG cells (Thermo Fisher Scientific, Frederick, MD) was used for the cell culture experiments. 96-well format collagen type I coated plates of human HepaRG cells were prepared using established methods. Briefly, cryopreserved HepaRG cells were thawed, plated at a density of approximately 100,000 cells/well in HepaRG Thaw, Plate, and General Purpose media (HPRG770, Thermo Fisher Scientific), and incubated for 48 hours. 0.5% DMSO was selected as vehicle control to balance the requisite need of DMSO in HepaRG cultures to maintain differentiation (for example, baseline metabolism, proportions of hepatocytes vs. cholangiocytes), while enabling further hepatic receptor pathway activation (for example, PXR and CAR) in response to chemical exposure. 48 hours after plating, the culture medium was replaced with HepaRG Serum-Free Incudtion Media. Cells were exposed to each test chemical in duplicate and maintained in CO2 incubators for another 48 hours. Chemical plates were thawed to room temperature and 200x concentrations of treatment groups were prepared. 8-point conentration-reponse curves were made with the highest exposure at 100 uM, followed by half-log dilutions, all in 0.5% DMSO. Each test plate contained variouse controls, induction positive controls (1mM phenobarbital), cytotoxicity positive controls ([…] aflatoxin B1), vehicle controls (0.5% DMSO), and total lysis controls (0.5% DMSO). Cell morphology images were taken using an Essen IncuCyte FLR automated microscope, with six 96-well plates imaged in about 24 minutes. Images were captured and exported and JPEG files. Spent culture media was transfered to black-well plates for the LDH assay, and remaining media was sorted at -80 C for later use. Cells were treated with RLT buffer and frozen until shipped for gene expression analysis. Total RNA was isolated from the cell suspension in 75 uL of Buffer RLT (Qiagen, Germantown, MD 20874) by Quintiles/Expression Analysis (Durham, NC) using a custom isolation procedure. Total RNA from each plate well was transferred to a preamplification plate. Fluidigm's 96.96 Dynamic ArrayTM (Fluidigm, Amsterdam, the Netherlands) technology was used for gene expression analyses by quantitative reverse transcription polymerase chain reaction (qRT-PCR, performed by Quintiles/Expression Analysis, Durham, NC)89. Standard TaqManTM Assays (Applied Biosystems/ThermoFisher Scientific, Foster City, CA) were used to assess the expression of 93 genes selected based on their selectivity and sensitivity to important hepatic receptors known to be modulated by environmental chemicals; importance in human hepatocyte functionality; and hepatotoxicity. […]

| SMILES | outcome | AC50 |
| --- | --- | --- |
| COC(=O)c1ccc(O)cc1 | inactive |  |
| c1cc(-c2ccncc2)ccn1 | inactive |  |
| C[Si]1(C)O[Si](C)(C)O[Si](C)(C)O[Si](C)(C)O1 | inactive |  |
| Cc1cccc(C)c1O | inactive |  |
| CCCCCCCCCCO | inactive |  |
| O=C(O)Cc1ccccc1Nc1c(Cl)cccc1Cl | inactive |  |
| C1CCC(SSC2CCCCC2)CC1 | inactive |  |
| CC(=O)OCCOCCOCCOC(C)=O | inactive |  |
| Oc1ccc2ccccc2c1N=Nc1ccccc1 | inactive |  |
| CC1(C)NC(=O)NC1=O | inactive |  |
| CC(CO)OC(C)CO (stereo not given) (tested in a mixture with another compound) | inactive |  |
| O=[N+]([O-])C(CO)(CO)CO | inactive |  |
| CN1CCN(Cc2cc(-c3ccc4[nH]c(=O)oc4c3)co2)[C@@H](c2ccc(F)cc2)C1 | inactive |  |
| Nc1nc(N)c2nc(CNc3ccc(C(=O)N[C@@H](CCC(=O)O)C(=O)O)cc3)cnc2n1 | inactive |  |
| Cc1ccc(Cl)cc1 | inactive |  |
| CCCCCCC(=O)OCC | inactive |  |
| Clc1cc(Cl)c(Cl)cc1Cl | inactive |  |
| CC1(C)CC(N=C=O)CC(C)(CN=C=O)C1 (stereo not given) | inactive |  |
| Cc1nc(C)nc(N2C[C@@H](C)N(c3ccnc([C@@H](C)O)n3)[C@@H](C)C2)n1 | inactive |  |
| Cc1oc(-c2ccccc2)nc1CCOc1cccc2c1ccn2CCC(=O)O |  | 80.7 µM (active) |

| SMILES | outcome | AC50 |
| --- | --- | --- |
| C=CCOC(=O)c1ccccc1C(=O)OCC=C | inactive |  |
| CCCCCCCC=O | inactive |  |
| CCCc1cc(=O)[nH]c(=S)[nH]1 | inactive |  |
| Nc1ccccc1N |  | 58.2 µM (active) |
| CCOC(=O)CCC(=O)OCC | inactive |  |
| COc1cc(-c2nc(NC(=O)c3cc4cc(C)cc(C)c4n3CC(=O)O)sc2CCC2CCCCC2)c(OC)cc1Cl | inactive |  |
| CCCCC(CC)COC(=O)CC(C(=O)OCC(CC)CCCC)S(=O)(=O)O (stereo not given) | inactive |  |
| CCCCCCCCCCC | inactive |  |
| CCCCCC(=O)O | inactive |  |
| CC1=C(/C=C/C(C)=C/C=C/C(C)=C/CO)C(C)(C)CCC1 |  | 52.2 µM (active) |
| CN1CCCC1=O | inactive |  |
| CCNc1cccc(C)c1 | inactive |  |
| O=C(OCCCCCOC(=O)c1ccccc1)c1ccccc1 |  | 3.02 µM (active) |
| C=CCc1ccc(O)c(OC)c1 | inactive |  |
| Cc1cc(=O)[nH]c(=S)[nH]1 | inactive |  |
| NCC1(Cc2noc(=O)[nH]2)CCCCC1 | inactive |  |
| CC(=O)OC/C=C(\C)CCC=C(C)C | inactive |  |
| Cc1ccc(C(C)C)c(O)c1 | inactive |  |
| C[C@]12C=CC(=O)C=C1CC[C@@H]1[C@@H]2C(=O)C[C@@]2(C)[C@H]1CC[C@]2(O)C(=O)CO | inactive |  |
| NC(=O)Cn1c(=O)cc(CCN2CCN(c3nccc4sccc34)CC2)c2ccc(F)cc21 | inactive |  |
